# Out of some 5,500 compounds screened, about 2,000 (36%) were called active. Not shown: some 18% with an inconclusive outcome. Some of the results follow. Unmarked numbers belong to inactive results. Rule as the data show it: active = normalized growth mostly below about 0.91 (no sharp cut-off); inconclusive = no clear call, values can overlap the other calls; inactive = mostly above about 0.92.
# Test: chemical genetic growth profiling, strain panel (AID 1159580);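 also: tested at 20 µM; growth read once vehicle control cultures reached saturation at 30 °C; 1 = growth at the plate median or of vehicle wells; lower values mean less growth of the strain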
# Conditions: S. cerevisiae deletion strains, growth OD
structure (smiles),measurement,setting,value
OCc1c[nH]c2ccccc12,normalized growth,"locus YAL021C, strain ccr4, active compounds read low",0.949
same,normalized growth,"locus YAL026C, strain drs2, active compounds read low",0.991
same,normalized growth,"locus YAL030W, strain snc1, active compounds read low",0.979
same,normalized growth,"locus YBL061C, strain skt5, active compounds read low",0.969
same,normalized growth,"locus YBR009C, strain hhf1, active compounds read low",0.926
same,normalized growth,"locus YBR023C, strain chs3, active compounds read low",0.955
same,normalized growth,"locus YBR171W, strain sec66, active compounds read low",0.977
same,normalized growth,"locus YBR231C, strain swc5, active compounds read low",0.953
same,normalized growth,"locus YBR279W, strain paf1, active compounds read low",0.956
same,normalized growth,"locus YCL011C, strain gbp2, active compounds read low",0.815 (active)
same,normalized growth,"locus YCL016C, strain dcc1, active compounds read low",0.957
same,normalized growth,"locus YCL061C, strain MRC1, active compounds read low",1.01
same,normalized growth,"locus YCL069W, strain vba3, active compounds read low",0.976
same,normalized growth,"locus YCR088W, strain abp1, active compounds read low",0.971
same,normalized growth,"locus YDL005C, strain med2, active compounds read low",0.989
same,normalized growth,"locus YDL040C, strain nat1, active compounds read low",0.981
same,normalized growth,"locus YDR001C, strain nth1, active compounds read low",0.99
same,normalized growth,"locus YDR069C, strain doa4, active compounds read low",0.974
same,normalized growth,"locus YDR137W, strain rgp1, active compounds read low",0.741 (active)
same,normalized growth,"locus YDR159W, strain sac3, active compounds read low",0.88
same,normalized growth,"locus YDR195W, strain ref2",1
same,normalized growth,"locus YDR297W, strain sur2, active compounds read low",0.956
same,normalized growth,"locus YDR334W, strain swr1, active compounds read low",1
same,normalized growth,"locus YDR335W, strain msn5, active compounds read low",0.984
same,normalized growth,"locus YDR392W, strain spt3, active compounds read low",0.856
same,normalized growth,"locus YEL003W, strain gim4, active compounds read low",0.8 (active)
same,normalized growth,"locus YEL037C, strain rad23, active compounds read low",0.978
same,normalized growth,"locus YEL061C, strain CIN8 (second series), active compounds read low",0.975
same,normalized growth,"locus YER015W, strain faa2, active compounds read low",0.943
same,normalized growth,"locus YER016W, strain bim1, active compounds read low",0.977
same,normalized growth,"locus YER111C, strain swi4, active compounds read low",0.992
same,normalized growth,"locus YER155C, strain BEM2 (second series), active compounds read low",0.966
same,normalized growth,"locus YFR010W, strain ubp6, active compounds read low",0.984
same,normalized growth,"locus YGL167C, strain pmr1, active compounds read low",0.978
same,normalized growth,"locus YGL173C, strain kem1, active compounds read low",0.96
same,normalized growth,"locus YGL227W, strain vid30, active compounds read low",0.983
same,normalized growth,"locus YGL240W, strain doc1, active compounds read low",0.911
same,normalized growth,"locus YGL253W, strain hxk2, active compounds read low",0.98
same,normalized growth,"locus YHR013C, strain ard1, active compounds read low",0.955
same,normalized growth,"locus YHR027C, strain rpn1, active compounds read low",0.96
same,normalized growth,"locus YHR030C, strain SLT2, active compounds read low",1.02
same,normalized growth,"locus YHR079C, strain IRE1, active compounds read low",1.05
same,normalized growth,"locus YHR142W, strain chs7, active compounds read low",0.948
same,normalized growth,"locus YJL092W, strain hpr5, active compounds read low",0.979
same,normalized growth,"locus YJL095W, strain BCK1 (second series), active compounds read low",0.944
same,normalized growth,"locus YJL095W, strain BCK1, active compounds read low",0.979
same,normalized growth,"locus YJL115W, strain asf1, active compounds read low",0.981
same,normalized growth,"locus YJL129C, strain trk1, active compounds read low",0.879
same,normalized growth,"locus YJL154C, strain vps35, active compounds read low",0.987
same,normalized growth,"locus YJL164C, strain tpk1, active compounds read low",0.895 (active)
same,normalized growth,"locus YJL166W, strain qcr8, active compounds read low",0.779 (active)
same,normalized growth,"locus YJL187C, strain SWE1, active compounds read low",0.958
same,normalized growth,"locus YJR066W, strain TOR1, active compounds read low",0.961
same,normalized growth,"locus YKL160W, strain elf1, active compounds read low",0.907
same,normalized growth,"locus YKR026C, strain gcn3, active compounds read low",0.998
same,normalized growth,"locus YKR091W, strain srl3, active compounds read low",0.99
same,normalized growth,"locus YLL001W, strain dnm1, active compounds read low",1
same,normalized growth,"locus YLL026W, active compounds read low",0.976
same,normalized growth,"locus YLL041C, strain sdh2, active compounds read low",0.979
same,normalized growth,"locus YLR113W, strain HOG1, active compounds read low",1
same,normalized growth,"locus YLR221C, strain rsa3, active compounds read low",0.862 (active)
same,normalized growth,"locus YLR258W, strain gsy2, active compounds read low",0.939
same,normalized growth,"locus YLR262C, strain YPT6 (second series), active compounds read low",0.663 (active)
same,normalized growth,"locus YLR320W, strain mms22, active compounds read low",0.742 (active)
same,normalized growth,"locus YLR342W, strain FKS1, active compounds read low",0.905 (active)
same,normalized growth,"locus YLR357W, strain rsc2, active compounds read low",0.977
same,normalized growth,"locus YLR370C, strain arc18, active compounds read low",0.982
same,normalized growth,"locus YLR384C, strain iki3, active compounds read low",0.976
same,normalized growth,"locus YML120C, strain ndi1, active compounds read low",0.902 (active)
same,normalized growth,"locus YMR058W, strain fet3, active compounds read low",0.991
same,normalized growth,"locus YMR125W, strain sto1, active compounds read low",0.974
same,normalized growth,"locus YMR129W, active compounds read low",1
same,normalized growth,"locus YMR205C, strain PFK2, active compounds read low",0.849 (active)
same,normalized growth,"locus YMR231W, strain pep5, active compounds read low",0.968
same,normalized growth,"locus YNL071W, strain lat1, active compounds read low",0.622 (active)
same,normalized growth,"locus YNL183C, strain NPR1, active compounds read low",0.931
same,normalized growth,"locus YNL209W, strain ssb2, active compounds read low",0.969
same,normalized growth,"locus YNL248C, strain rpa49, active compounds read low",0.997
same,normalized growth,"locus YNL322C, strain KRE1 (second series), active compounds read low",0.996
same,normalized growth,"locus YNR049C, strain mso1, active compounds read low",0.99
same,normalized growth,"locus YOR001W, strain rrp6, active compounds read low",0.854 (active)
same,normalized growth,"locus YOR070C, strain gyp1, active compounds read low",0.93
same,normalized growth,"locus YOR080W, strain dia2, active compounds read low",1
same,normalized growth,"locus YOR083W, strain WHI5, active compounds read low",0.987
same,normalized growth,"locus YOR106W, strain vam3, active compounds read low",0.702 (active)
same,normalized growth,"locus YOR231W, strain MKK1, active compounds read low",1.04
same,normalized growth,"locus YOR265W, strain rbl2, active compounds read low",0.972
same,normalized growth,"locus YOR270C, strain vph1, active compounds read low",0.974
same,normalized growth,"locus YOR290C, strain snf2, active compounds read low",0.963
same,normalized growth,"locus YPL051W, strain arl3, active compounds read low",0.791 (active)
same,normalized growth,"locus YPL078C, strain atp4, active compounds read low",0.983
same,normalized growth,"locus YPL106C, strain sse1, active compounds read low",0.952
same,normalized growth,"locus YPL240C, strain hsp82, active compounds read low",0.914 (active)
same,normalized growth,"locus YPL256C, strain CLN2, active compounds read low",1.08

# Source: PubChem BioAssay AID1159580 (chemical genetic matrix, 2015)
